Measured values from PubChem BioAssay AID1159580 (chemical genetic matrix, 2015).
Several values for one entry are separate records, joined by “and”; a condition that tells them apart may be missing. Equal entries are not always repeated. In all, about 5,500 compounds went through this assay and about 2,000 (36%) were called active. Roughly 18% stayed inconclusive and do not appear here. No stated cut-off is given here; in the data, active means normalized growth mostly below about 0.91 (no sharp cut-off); inconclusive means no clear call, values can overlap the other calls; inactive means mostly above about 0.92. The list shows a part of the results.

Assay: chemical genetic growth profiling, strain panel (AID 1159580);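 further: tested at 20 µM; growth read once vehicle control cultures reached saturation at 30 °C; 1 = growth at the plate median or of vehicle wells; lower values mean less growth of the strain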
Settings: S. cerevisiae deletion strains, growth OD

Measured: normalized growth

CCCC(C)C1(CC)C(=O)NC(=O)NC1=O (configuration not stated)
inactive: locus YAL013W, strain DEP1, active compounds read low 1.01 | locus YAL021C, strain ccr4, active compounds read low 0.996 | locus YAL026C, strain drs2, active compounds read low 1 | locus YAL030W, strain snc1, active compounds read low 1 | locus YBL061C, strain skt5, active compounds read low 1 | locus YBR009C, strain hhf1, active compounds read low 1.01 | locus YBR021W, strain FUR4, active compounds read low 1 | locus YBR023C, strain chs3, active compounds read low 1 | locus YBR171W, strain sec66, active compounds read low 1 | locus YBR229C, strain ROT2, active compounds read low 1.01 | locus YBR231C, strain swc5, active compounds read low 0.994 | locus YBR279W, strain paf1, active compounds read low 1 | locus YCL011C, strain gbp2, active compounds read low 1 | locus YCL016C, strain dcc1, active compounds read low 0.999 | locus YCL029C, strain bik1, active compounds read low 1.03 | locus YCL061C, strain MRC1, active compounds read low 1 | locus YCL069W, strain vba3, active compounds read low 0.998 | locus YCR088W, strain abp1, active compounds read low 0.996 | locus YDL005C, strain med2, active compounds read low 0.992 | locus YDL035C, strain GPR1, active compounds read low 1.03 | locus YDL040C, strain nat1, active compounds read low 1 | locus YDL074C, strain BRE1, active compounds read low 1.03 | locus YDL101C, strain DUN1, active compounds read low 1.02 | locus YDL134C, strain PPH21, active compounds read low 1.02 | locus YDL185W, strain tfp1, active compounds read low 1.02 | locus YDL192W, strain arf1, active compounds read low 1.02 | locus YDR001C, strain nth1, active compounds read low 0.998 | locus YDR069C, strain doa4, active compounds read low 1 | locus YDR101C, strain arx1, active compounds read low 1.01 | locus YDR137W, strain rgp1, active compounds read low 1.03 | locus YDR150W, strain NUM1, active compounds read low 1.02 | locus YDR159W, strain sac3, active compounds read low 0.995 | locus YDR162C, strain NBP2, active compounds read low 1.03 | locus YDR195W, strain ref2 0.982 | locus YDR297W, strain sur2, active compounds read low 1 | locus YDR318W, strain mcm21, active compounds read low 1.03 | locus YDR334W, strain swr1, active compounds read low 1.01 | locus YDR335W, strain msn5, active compounds read low 1 | locus YDR388W, active compounds read low 1.01 | locus YDR392W, strain spt3, active compounds read low 1.02 | locus YDR502C, strain sam2, active compounds read low 1.02 | locus YEL003W, strain gim4, active compounds read low 1.01 | locus YEL037C, strain rad23, active compounds read low 0.992 | locus YEL061C, strain CIN8 (second series), active compounds read low 1 | locus YEL061C, strain CIN8, active compounds read low 1.01 | locus YER015W, strain faa2, active compounds read low 1 | locus YER016W, strain bim1, active compounds read low 1.03 | locus YER110C, active compounds read low 1.01 | locus YER111C, strain swi4, active compounds read low 0.988 | locus YER155C, strain BEM2 (second series), active compounds read low 0.999 | locus YER155C, strain BEM2, active compounds read low 1.01 | locus YER167W, strain BCK2, active compounds read low 1.03 | locus YFR010W, strain ubp6, active compounds read low 1.01 | locus YGL078C, strain dbp3, active compounds read low 1.01 | locus YGL086W, strain mad1, active compounds read low 1.02 | locus YGL167C, strain pmr1, active compounds read low 1 | locus YGL173C, strain kem1, active compounds read low 0.993 | locus YGL227W, strain vid30, active compounds read low 0.99 | locus YGL240W, strain doc1, active compounds read low 0.989 | locus YGL248W, strain PDE1, active compounds read low 1.01 | locus YGL253W, strain hxk2, active compounds read low 1 | locus YGR078C, strain PAC10, active compounds read low 1.02 | locus YGR135W, strain pre9, active compounds read low 1 | locus YGR229C, strain SMI1, active compounds read low 1.02 | locus YGR252W, strain gcn5, active compounds read low 1.05 | locus YHR013C, strain ard1, active compounds read low 0.978 | locus YHR027C, strain rpn1, active compounds read low 1 | locus YHR030C, strain SLT2, active compounds read low 1.01 and 0.987 | locus YHR079C, strain IRE1 (second series), active compounds read low 1.02 | locus YHR079C, strain IRE1, active compounds read low 0.979 | locus YHR094C, strain hxt1, active compounds read low 1.01 | locus YHR129C, strain ARP1, active compounds read low 1 | locus YHR142W, strain chs7, active compounds read low 1 | locus YHR200W, strain rpn10, active compounds read low 1.02 | locus YIL066C, strain RNR3, active compounds read low 1.01 | locus YIL073C, strain SPO22, active compounds read low 1.08 | locus YIL125W, strain kgd1, active compounds read low 1.02 | locus YIR030C, strain dcg1, active compounds read low 1.02 | locus YJL092W, strain hpr5, active compounds read low 0.995 | locus YJL095W, strain BCK1 (second series), active compounds read low 1 | locus YJL095W, strain BCK1, active compounds read low 1.02 and 0.993 | locus YJL115W, strain asf1, active compounds read low 0.999 | locus YJL129C, strain trk1, active compounds read low 1.02 | locus YJL134W, strain LCB3, active compounds read low 1.01 | locus YJL154C, strain vps35, active compounds read low 1 | locus YJL164C, strain tpk1, active compounds read low 1.01 | locus YJL166W, strain qcr8, active compounds read low 1 | locus YJL168C, strain set2, active compounds read low 1.03 | locus YJL187C, strain SWE1 (second series), active compounds read low 1.01 | locus YJL187C, strain SWE1, active compounds read low 0.999 | locus YJR043C, strain POL32, active compounds read low 1.05 | locus YJR066W, strain TOR1, active compounds read low 0.954
